# Values joined by “and” are separate entries in the source; they are usually repeats but may differ in a detail not shown here. Equal entries are not always repeated. The panel holds about 83,000 compounds, 20% with a hit somewhere; the sample as a whole holds those more often.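 Treatment: one concentration, 48 hours, 96-well format. Scoring: percent growth, with anything below 10 considered active.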 Active and inactive are the calls of the source.
# Assays:
# Assay in all cases: NCI-60 one-dose screen, 48 h (100 = growth as untreated, 0 = no growth, -100 = all killed)
# SK-MEL-2 melanoma = system: SK-MEL-2 melanoma
# EKVX NSCLC = system: EKVX NSCLC
# SN12C renal = system: SN12C renal
# UO-31 renal = system: UO-31 renal
# TK-10 renal = system: TK-10 renal
# ACHN renal = system: ACHN renal
# CAKI-1 renal = system: CAKI-1 renal
# A498 renal = system: A498 renal
# CCRF-CEM leukemia = system: CCRF-CEM leukemia
# MOLT-4 leukemia = system: MOLT-4 leukemia
smiles,measurement,setting,value
CC[C@@]1(O)C(=O)OCc2c1cc1n(c2=O)Cc2cc3c(CN(C)C)c(O)ccc3nc2-1,growth,SK-MEL-2 melanoma; 10 µM,-36.9% (active) and -18.1% (active)
same,growth,EKVX NSCLC; 10 µM,9.24% (active) and 18.9% (inactive)
same,growth,SN12C renal; 10 µM,13.6% (inactive) and 14.3% (inactive)
same,growth,UO-31 renal; 10 µM,-45.7% (active) and -74.6% (active)
same,growth,TK-10 renal; 10 µM,2.54% (active) and -4.42% (active)
same,growth,ACHN renal; 10 µM,-40% (active) and -40.5% (active)
same,growth,CAKI-1 renal; 10 µM,-35% (active) and -16.2% (active)
same,growth,A498 renal; 10 µM,-50.8% (active) and -69.4% (active)
same,growth,CCRF-CEM leukemia; 10 µM,-28.7% (active)
same,growth,MOLT-4 leukemia; 10 µM,-3.69% (active) and -19.2% (active)
CN(Cc1cnc2nc(N)nc(N)c2n1)c1ccc(C(=O)N[C@@H](CCC(=O)O)C(=O)O)cc1,growth,SK-MEL-2 melanoma; 2.5 µM,93.1% (inactive)
same,growth,SK-MEL-2 melanoma; 10 µM,83.2% (inactive)
same,growth,EKVX NSCLC; 2.5 µM,41.5% (inactive)
same,growth,EKVX NSCLC; 10 µM,47% (inactive)
same,growth,SN12C renal; 2.5 µM,33.3% (inactive)
same,growth,SN12C renal; 10 µM,26.9% (inactive)
same,growth,UO-31 renal; 2.5 µM,37.8% (inactive)
same,growth,UO-31 renal; 10 µM,32.3% (inactive)
same,growth,TK-10 renal; 2.5 µM,66.9% (inactive)
same,growth,TK-10 renal; 10 µM,67.7% (inactive)
same,growth,ACHN renal; 2.5 µM,24.9% (inactive)
same,growth,ACHN renal; 10 µM,29.4% (inactive)
same,growth,CAKI-1 renal; 2.5 µM,19.2% (inactive)
same,growth,CAKI-1 renal; 10 µM,15.5% (inactive)
same,growth,A498 renal; 2.5 µM,-11.8% (active)
same,growth,CCRF-CEM leukemia; 2.5 µM,12.9% (inactive)
same,growth,CCRF-CEM leukemia; 10 µM,18.8% (inactive)
same,growth,MOLT-4 leukemia; 2.5 µM,14.7% (inactive)
same,growth,MOLT-4 leukemia; 10 µM,10.9% (inactive)
COc1ccc2sc3cccc(NCCN(C)C)c3c(=O)c2c1,growth,SK-MEL-2 melanoma; 10 µM,77.3% (inactive) and 70.7% (inactive)
same,growth,EKVX NSCLC; 10 µM,26.2% (inactive)
same,growth,SN12C renal; 10 µM,45.1% (inactive) and 9.54% (active)
same,growth,UO-31 renal; 10 µM,17.4% (inactive) and -2.55% (active)
same,growth,TK-10 renal; 10 µM,36.1% (inactive) and 32.2% (inactive)
same,growth,ACHN renal; 10 µM,21.3% (inactive) and -28.3% (active)
same,growth,CAKI-1 renal; 10 µM,23.8% (inactive) and -29.8% (active)
same,growth,A498 renal; 10 µM,77.8% (inactive) and 5.39% (active)
same,growth,CCRF-CEM leukemia; 10 µM,21.3% (inactive)
same,growth,MOLT-4 leukemia; 10 µM,8.84% (active) and -15.2% (active)
CC/C(=C(\c1ccccc1)c1ccc(OCCN(C)C)cc1)c1ccccc1,growth,SK-MEL-2 melanoma; 10 µM,68.5% (inactive)
same,growth,SK-MEL-2 melanoma; 12.5 µM,-50% (active)
same,growth,EKVX NSCLC; 10 µM,60% (inactive)
same,growth,EKVX NSCLC; 12.5 µM,36.5% (inactive)
same,growth,SN12C renal; 10 µM,47.7% (inactive)
same,growth,SN12C renal; 12.5 µM,37.1% (inactive)
same,growth,UO-31 renal; 10 µM,40.3% (inactive)
same,growth,UO-31 renal; 12.5 µM,-62.4% (active)
same,growth,TK-10 renal; 10 µM,51.9% (inactive)
same,growth,TK-10 renal; 12.5 µM,56.2% (inactive)
same,growth,ACHN renal; 10 µM,60.6% (inactive)
same,growth,ACHN renal; 12.5 µM,25.9% (inactive)
same,growth,CAKI-1 renal; 10 µM,29.1% (inactive)
same,growth,CAKI-1 renal; 12.5 µM,9.74% (active)
same,growth,A498 renal; 10 µM,64.1% (inactive)
same,growth,A498 renal; 12.5 µM,-6.6% (active)
same,growth,CCRF-CEM leukemia; 10 µM,34.6% (inactive)
same,growth,CCRF-CEM leukemia; 12.5 µM,-14.1% (active)
same,growth,MOLT-4 leukemia; 10 µM,33.3% (inactive)
same,growth,MOLT-4 leukemia; 12.5 µM,-10.8% (active)
